From PubChem BioAssay come the findings set out here.

A number with no mark means an inactive call. The rule behind the calls is not given here.

Pantothenate synthetase (Mycobacterium tuberculosis (strain ATCC 25618 / H37Rv)), sequence (P9WIL5 whole entry, looked up): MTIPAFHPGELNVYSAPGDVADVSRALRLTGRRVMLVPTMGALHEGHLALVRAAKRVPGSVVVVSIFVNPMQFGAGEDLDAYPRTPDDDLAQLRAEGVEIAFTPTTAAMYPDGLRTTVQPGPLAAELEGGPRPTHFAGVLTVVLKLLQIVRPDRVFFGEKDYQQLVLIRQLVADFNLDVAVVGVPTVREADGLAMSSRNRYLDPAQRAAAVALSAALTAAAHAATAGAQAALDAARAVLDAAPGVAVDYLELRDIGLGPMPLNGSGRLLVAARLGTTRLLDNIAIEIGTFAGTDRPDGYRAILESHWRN

This test addresses Pantothenate synthetase (Mycobacterium tuberculosis (strain ATCC 25618 / H37Rv)) (UniProt P9WIL5). Put plainly: Recombinant Mtb pantothenate synthetase (PanC) inhibitors, coupled enzyme, confirmatory (AID 375).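 Note: 0% = full reaction with vehicle and 100% = no enzyme background.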 The conditions noted are these: coupled enzyme assay; at 10 µM, stronger effect = higher value.
In general, inhibition refers to the share of the control response that was lost under treatment. As to `COc1ccc(-n2nnc3c(=O)n(C/C=C/c4ccccc4)cnc32)cc1`, the inhibition is 2%. Consider `O=C(c1ccc2c(c1)OCCO2)N1CCCCC1`, for which the inhibition is 1%.

As to `Cc1cc(C)c(C)c(OCC(=O)NCC2CCCO2)c1` (stereo not given), the inhibition is 0%. The value for `Cc1nc2c(-c3ccccc3)c(C)nn2c(C)c1CCC(=O)NCc1ccco1` was 2%; that for `COc1ccc(C)cc1-n1nnnc1SCC(=O)Nc1cc(C)on1` was 0%; that for `CCOc1cc2[nH]c(=O)n(CCC(=O)NCCc3ccc(OC)c(OC)c3)c(=O)c2cc1OCC` was 1%. `CCOc1ccc(N(CC(=O)NCc2ccco2)S(=O)(=O)c2ccc(OC)c(OC)c2)cc1`: the inhibition was 0%. The value for `O=C1NC2c3ccccc3C(=O)N2c2c1cnn2-c1ccccc1` (stereo not given) was 1%. `CCOc1ccccc1N(CC(=O)N1CCOCC1)S(=O)(=O)c1ccccc1`: the inhibition was 0%. The value for `O=C(c1cnn2c(C(F)F)cc(-c3ccccc3)nc12)N1CCN2CCCC2C1` (stereo not given) was 0%; that for `Nc1nc2ccccc2n1/N=C/c1ccc(Br)cc1` was 1%; that for `Cc1sc2ncnc(Oc3ccc(-n4ccnc4)cc3)c2c1C` was 4%. The value for `Cc1n[nH]c(C)c1S(=O)(=O)N1CCN(c2ccccn2)CC1` was 2%. The value for `CCN(CC)CCNC(=O)c1cc(Cl)c(N)cc1OC` was 0%; that for `CN1CC[n+]2cnc3ccccc3c21` was 1%; that for `Nc1c(C(=O)NCc2ccco2)nnn1Cc1ccccc1` was 2%. In the case of `CCOC(=O)c1cnn(-c2cc(C)c3cc(C)cc(C)c3n2)c1N`, the inhibition is 0%.

As to `CCC1Oc2ccc(C)cc2N(CC(=O)NCCCN2CCCCC2CC)C1=O` (stereo not given), the inhibition was 4%.

Turning to `O=C1CCC(c2ccccc2)N1C(=O)c1cccnc1` (stereo not given), the inhibition is 0%. Turning to `Cc1sc(NC(=O)CSc2nnc(COc3ccccc3)n2C)c(C#N)c1C`, the inhibition was 6%. Take `Cn1c(CN2CCOCC2)nc2cc(NC(=O)c3ccccc3Cl)ccc21`: the inhibition was 5%.

Turning to `Cc1cccc(NC(=O)CCN2CCN(C/C=C/c3ccccc3)CC2)c1`, the inhibition was 0%. As for `Cc1nn(C)cc1/C=N/O`, the inhibition was 0%. Take `CCOC(=O)c1sc2nc(NC(=O)COc3ccccc3)sc2c1C`: the inhibition is 0%. Consider `Clc1ccc2c(c1)C(N1CCNCC1)=Nc1ccccc1O2`, for which the inhibition is 8%. To `O=C(CSc1ncnc2c1oc1ccccc12)Nc1ccccc1F` belongs 2%. As for `COC(=O)C1=C(C)NC(C)=C(C(=O)OC)C1C1CC=CCC1` (stereo not given), the inhibition is 3%. The value for `CC(C)NCC(O)COc1cccc2[nH]ccc12` (stereo not given) was 0%; that for `COc1ccccc1-c1c(C)nn2c(C)c(C(C)=O)cnc12` was 3%; that for `COC(=O)CN(c1ccc(C)c(Cl)c1)S(C)(=O)=O` was 0%. To `COc1cccc(-c2nnc(NC(C)=O)o2)c1` belongs 0%; to `CN=C1CC(C)(C)CC(=O)/C1=C(/O)CCC(=O)NC`, 0%; to `CCn1ncc(C2=NOC(C(=O)N3CCC(C(N)=O)CC3)C2)c1C` (stereo not given), 0%. For `Cn1c(=O)c(C(=S)NC(=O)C2CC2)c(N)n(Cc2ccccc2)c1=O`, the inhibition is 3%. Regarding `COc1ccc(S(=O)(=O)Nc2ccccc2OC)cc1C`, the inhibition was 2%. To `CCOc1ccccc1N1C(=O)c2ccc(C(=O)Nc3cccnc3)cc2C1=O` belongs 4%. To `COc1ccc(N2C(=O)C3CCCN3C2c2ccc(F)cc2)cc1Cl` (stereo not given) belongs 1%; to `CCn1nnnc1SCC(=O)Nc1nnc(C(C)C)s1`, 3%.

Turning to `O=C(CSc1nnnn1C1CCCC1)Nc1cccc(NC(=O)c2ccco2)c1`, the inhibition was 5%.

`Cc1ccc(-n2cnnn2)c2cccnc12`: the inhibition was 5%.
